Data reported in PubChem BioAssay (NCATS).
Several values for one entry are separate records, joined by “and”; a condition that tells them apart may be missing. Equal entries are not always repeated. Results filed as inconclusive are left out. Where a call stands in place of a potency, no number is given. Unmarked numbers belong to inactive results. Activity calls are given as the source filed them. Calls follow the shape of the dose curve; as a rule, active = well fitted inhibition curve with a large enough effect; inconclusive = small, poorly fitted or top-dose-only effect; inactive = flat fitted curve, though single readings scatter. *1 amine or outer side, *2 acyl side, *3 side chain or, on linkers, in order; H or OH if unused. Where a SMILES comes first, the peptide text is derived from it. Bridges are numbered along the chain shown (N, C = ends). X6 = O=C(CCC[*:2])[*:1]

Legend:
Test in all cases: Cytotoxic Profiling of Annotated Libraries Using Quantitative High-Throughput Screening (AID 1296008); also: nearly all actives have a fitted effect of over 60% in size
Conditions in all cases: Five cell lines viability, CellTiter-Glo ATP luminescence, 48-72 h; max response: active compounds read low
CRL-7250 = normal cell line; test system: CRL-7250
In short: (§1)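 Compounds were pin-transferred onto cells and incubated 48 or 72 hr at 37 degree Celsius, 95% humidity. CellTiter-Glo was added, plates sat 10 min at room temperature, then ATP-coupled luminescence was imaged as the viability read-out.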

HEK293 = test system: HEK293
In short: as §1

HaCat = test system: HaCat
In short: as §1
Potency is read from the fitted curve at half-maximal effect.

SMILES: CC1(C)C[C@H]2C3=CCC4[C@@]5(C)CC[C@H](O[C@H]6O[C@H](C(=O)O)[C@@H](O)[C@H](O)[C@H]6O[C@H]6O[C@H](CO)[C@@H](O)[C@H](O)[C@H]6O[C@@H]6O[C@H](CO)[C@@H](O)[C@H](O)[C@H]6O)[C@](C)(CO)C5CC[C@@]4(C)[C@]3(C)CC[C@@]2(C)[C@H](O[C@@H]2OC[C@H](O)[C@H](OC3O[C@H](CO)[C@@H](O)[C@H](O)[C@H]3O)[C@H]2O)[C@@H]1O (stereo partly drawn)
- max response (CRL-7250): 3.94%
- outcome (HEK293): inactive
- outcome (HaCat): inactive

SMILES: CC1(C)CC[C@]2(C(=O)O[C@@H]3O[C@H](CO)[C@@H](O)[C@H](O)[C@H]3O)CC[C@]3(C)C(=CCC4[C@@]5(C)C[C@@H](O)[C@H](O)[C@@](C)(CO)C5CC[C@]43C)C2C1 (stereo partly drawn)
- max response (CRL-7250): 1.73%
- outcome (HEK293): inactive
- outcome (HaCat): inactive

SMILES: COc1cc(/C=C/C(=O)OC2CC(OC(C)=O)C(OC(C)=O)C3C2CCC2C(=O)OC(c4ccoc4)CC23C)ccc1O[C@@H]1O[C@H](CO)[C@@H](O)[C@H](O)[C@H]1O (stereo partly drawn)
- max response (CRL-7250): -8.1%
- outcome (HEK293): inactive
- Potency (HaCat): 6.11 µM (active)

SMILES: COc1cc(CC(COC2OC(CO)C(O)C(O)C2O)c2cc(/C=C/CO)cc(OC)c2O)ccc1O (stereo not drawn)
- outcome (CRL-7250): inactive
- outcome (HEK293): inactive
- max response (HaCat): 1.49%

SMILES: CCc1c(CC(N)=O)c2cc(OCCCP(=O)(O)O)ccc2n1Cc1ccccc1
- max response (CRL-7250): -8.49%
- outcome (HEK293): inactive
- outcome (HaCat): inactive

SMILES: CC(=O)OC[C@@]12[C@@H](OC(C)=O)C[C@@H](C)[C@](C)([C@@H]3C[C@H]4C=CO[C@H]4O3)[C@H]1CCC[C@]21CO1
- max response (CRL-7250): 0.841%
- outcome (HEK293): inactive
- max response (HaCat): 2.97%

SMILES: O=C(NCC(=O)N1CC[C@H](NC2CCC(O)(c3ccc(-c4ncccn4)cn3)CC2)C1)c1cccc(C(F)(F)F)c1 (stereo partly drawn)
- max response (CRL-7250): -2.44%
- outcome (HEK293): inactive
- outcome (HaCat): inactive

SMILES: C[C@@H]1O[C@@H](O[C@H]2[C@H](O[C@H]3CC[C@@]4(C)C(CC[C@]5(C)C4CC=C4C6CC(C)(C)CC[C@]6(C(=O)O[C@@H]6O[C@H](CO[C@@H]7O[C@H](CO)[C@@H](O[C@@H]8O[C@@H](C)[C@H](O)[C@@H](O)[C@H]8O)[C@H](O)[C@H]7O)[C@@H](O)[C@H](O)[C@H]6O)CC[C@]45C)[C@]3(C)CO)OC[C@H](O)[C@@H]2O)[C@H](O)[C@H](O)[C@H]1O (stereo partly drawn)
- outcome (CRL-7250): inactive
- outcome (HEK293): inactive
- max response (HaCat): -8.43%

SMILES: O=S(=O)(NC1CCNCC1)c1cc(S(=O)(=O)c2ccccc2)ccc1C(F)(F)F
- max response (CRL-7250): 1.06%
- outcome (HEK293): inactive
- outcome (HaCat): inactive

SMILES: CC1(C)CCCC2(C)C1C(O)C=C(CO)C2(O)C(=O)O (stereo not drawn)
- max response (CRL-7250): 3.48%
- outcome (HEK293): inactive
- max response (HaCat): -13.1%

SMILES: CCC(C)(O)C(O)C(=O)OCc1ccc(O[C@@H]2O[C@H](CO)[C@@H](O)[C@H](O)[C@H]2O)c(OC)c1 (stereo partly drawn)
- max response (CRL-7250): 0.769%
- outcome (HEK293): inactive
- outcome (HaCat): inactive

SMILES: C=C1[C@H]2CC[C@]3(O)[C@@](CC[C@@H]4[C@](C)(C(=O)O)CCC[C@]43C)(C2)[C@H]1OC(=O)/C(C)=C\C
- max response (CRL-7250): 2.63%
- outcome (HEK293): inactive
- max response (HaCat): -13.2%

SMILES: C=CC(C)(C)C12CC3C(=O)NC(Cc4cnc[nH]4)C(=O)N3C1Nc1ccccc12 (stereo not drawn)
- max response (CRL-7250): -2.57%
- outcome (HEK293): inactive
- outcome (HaCat): inactive

SMILES: CC1(C)CCC(C)(C)c2cc([C@@H](O)C(=O)Nc3ccc(C(=O)O)cc3F)ccc21
- max response (CRL-7250): -3.37%
- outcome (HEK293): inactive
- max response (HaCat): -6.8%

SMILES: Nc1ccn([C@@H]2C(F)=C(CO)[C@@H](O)[C@H]2O)c(=O)n1
- max response (CRL-7250): -25.3%
- Potency (HEK293): 920 nM (active) and 933 nM (active)
- Potency (HaCat): 18.4 µM (active)

SMILES: CC1(C)CCC(C)(C)c2cc3c(cc21)Sc1ccccc1N=C3c1ccc(C(=O)O)cc1
- outcome (CRL-7250): inactive
- outcome (HEK293): inactive
- max response (HaCat): -6.28%

SMILES: Cc1cccc(-c2[nH]c(CNc3ccccc3F)nc2-c2ccc3ncnn3c2)n1
- outcome (CRL-7250): inactive
- outcome (HEK293): inactive
- outcome (HaCat): inactive

SMILES: COc1cc(/C=C/C(=O)O[C@H]2[C@H](O)[C@@H](CO)O[C@@]2(CO)O[C@H]2O[C@H](COC(=O)c3ccc(O)cc3)[C@@H](O)[C@H](O)[C@H]2O)cc(OC)c1OC
- outcome (CRL-7250): inactive
- outcome (HEK293): inactive
- max response (HaCat): 4.76%

SMILES: CC[C@H](C)[C@@H]1NC(=O)[C@H](Cc2ccc(OC)cc2)NC(=O)CCCSC[C@@H](C(=O)N2CCC[C@H]2C(=O)N[C@@H](CC(C)C)C(=O)NCC(N)=O)NC(=O)[C@H](CC(N)=O)NC(=O)[C@H](CCC(N)=O)NC1=O (Y(Me)IQNCPLG-NH2; linker N-5 via X6)
- max response (CRL-7250): -0.379%
- outcome (HEK293): inactive
- max response (HaCat): -67.2%

SMILES: COC(=O)C1=CO[C@@H](O[C@@H]2O[C@H](CO[C@@H]3O[C@H](COC(=O)/C=C/c4ccc(O)cc4)[C@@H](O)[C@H](O)[C@H]3O)[C@@H](O)[C@H](O)[C@H]2O)[C@@H]2C(CO)=CC[C@H]12
- max response (CRL-7250): 4.68%
- outcome (HEK293): inactive
- max response (HaCat): 0.423%

SMILES: N#CC1C(=O)Nc2scc(-c3ccc(-c4ccccc4O)cc3)c2C1=O (stereo not drawn)
- max response (CRL-7250): -4.61%
- outcome (HEK293): inactive
- max response (HaCat): 1.11%
